FLuc counter – inhibits or activates purified firefly luciferase, miR-21 counter-screen | purified FLuc, Km substrates, luminescence inhibition | P08659 | Potency, µM (highest dose often 57.5 µM), without a hit: at the highest dose activity change, negative = inhibition, usual class: inhibitors | 6.9% of 360,000 active;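 further: plate controls were vehicle for no effect and reference inhibitor for full effect; nearly all actives have a fitted effect of over 55% in size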
Target sequence (P08659 whole entry, looked up): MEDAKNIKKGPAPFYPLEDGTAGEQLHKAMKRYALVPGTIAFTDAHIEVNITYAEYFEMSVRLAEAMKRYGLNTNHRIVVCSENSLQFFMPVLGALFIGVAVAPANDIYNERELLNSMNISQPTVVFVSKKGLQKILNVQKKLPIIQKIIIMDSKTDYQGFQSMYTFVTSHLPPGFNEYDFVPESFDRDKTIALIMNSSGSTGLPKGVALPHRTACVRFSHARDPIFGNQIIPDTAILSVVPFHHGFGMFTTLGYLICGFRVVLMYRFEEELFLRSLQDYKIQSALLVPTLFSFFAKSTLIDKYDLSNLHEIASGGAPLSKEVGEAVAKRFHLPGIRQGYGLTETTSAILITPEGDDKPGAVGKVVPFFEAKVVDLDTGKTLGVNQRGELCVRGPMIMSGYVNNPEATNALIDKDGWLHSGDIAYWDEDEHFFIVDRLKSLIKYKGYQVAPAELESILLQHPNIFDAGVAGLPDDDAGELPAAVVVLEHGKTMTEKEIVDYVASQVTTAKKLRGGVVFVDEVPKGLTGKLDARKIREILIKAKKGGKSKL
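Purified P. pyralis luciferase, 10 nM final, with Km-level 10 uM D-luciferin and 10 uM ATP in 50 mM Tris acetate pH 7.5, 10 mM Mg acetate, 0.01% Tween-20, 0.05% BSA; 6-point qHTS titration about 60 µM downward; luminescence read.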
Rab9 promoter act – activators of Rab9 promoter | Huh7 Rab9 promoter-luciferase reporter, luminescence, 24 h | Potency, µM (titrated, usually from 9.22 µM), for inactives: top-dose activation, negative = inhibition, usual class: activators | 2.8% of 320,000 active; further: % of control where 0% means no effect; nearly all actives have a fitted effect of over 60% in size
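Huh7 reporter line, Rab9 promoter upstream of luciferase. Compound exposure 24 h at 37 °C in reduced-serum medium with 10% FBS. Read-out: luminescence.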
NPC1 prom act – activates the NPC1 promoter. 2.4% of 320,000 active. AID 485313. Potency, µM (series often up to 9.22 µM), for inactives: at the highest dose activation, usual class: activators. Huh7 NPC1 promoter luciferase reporter, 24 h; further: % of control where 0% means no effect; nearly all actives have a fitted effect of over 60% in size
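Readout is luciferase luminescence, reflecting NPC1 promoter activation in stably transfected Huh7 cells after 24 h compound exposure at 37 °C in reduced-serum medium with 10% FBS.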
ELG1 genotox – induces genotoxicity in HEK293T cells with luciferase-tagged ELG1; Potency, µM (titrated, usually from 46 µM), inactives show at the highest dose activity change, positive = activation, usual class: activators; HEK293T ELG1-luciferase reporter, luminescence, 16 h; AID 504466; 1.3% of 330,000 active; further: % of control where 0% means no effect; nearly all actives have a fitted effect of over 60% in size
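Genotoxic stress is detected as increased luminescence from luciferase-tagged ELG1 in HEK293T cells, measured with ONE-Glo after a 16 hr treatment at 37 °C.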
Luc counter – Kinase-Glo luciferase inhibition (counter-screen); Q27757; Kinase-Glo luciferase, ATP luminescence, 8 min; Potency, µM (doses to about 38.3 µM), inactives show top-dose activity change, negative = inhibition, hits mostly inhibitors; 0.28% of 200,000 active; AID 1379; further: on the % scale 0 is the no-effect control and ±100 the full control effect; nearly all actives have a fitted effect of over 60% in size
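Substrate mix (final 50 mM imidazole pH 7.2, 50 mM KCl, 7 mM MgCl2, 10 uM ATP, 0.01% Tween 20, 0.05% BSA) plus pin-tool compound, then Kinase-Glo detection mix; 8 min ambient, luminescence read.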
SMN2 splice up – enhancers of SMN2 splice variant expression; HEK293 SMN2-luciferase splicing reporter, luminescence, 30-36 h; Potency, µM (doses to about 46.1 µM), inactives show top-dose activity change, positive = activation, actives largely listed as activators; 2.8% of 210,000 active; AID 1458; further: % of control where 0% means no effect; nearly all actives have a fitted effect of over 55% in size
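qHTS luciferase splicing reporter: luminescence rises when SMN2 exon 7 is included in transfected HEK293 cells. Compound exposure lasted 30-36 h at 37C, with 4.5 mM final sodium butyrate as control, followed by a ONE-Glo read.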
Active calls of the source: *; ? = inconclusive; · = no result shown. An excerpt weighted towards active compounds, which were near 7.5% of everything screened. The call rests on the fitted dose curve; in most records, active means well fitted curve in the direction sought with a large enough effect; inconclusive means small, poorly fitted or top-dose-only effect, or another doubt; inactive means no such curve, though single readings can be large; an effect the other way counts as inactive or inconclusive. Potency means the concentration at half of the fitted maximal effect.

SMILES | FLuc counter | Rab9 promoter act | NPC1 prom act | ELG1 genotox | Luc counter | SMN2 splice up
Cc1cccc(-c2nnc(C3CCN(S(=O)(=O)c4cccc(Cl)c4)CC3)o2)c1 | ? | · | · | · | · | -14%
Cc1ccc(N2CC3=C(C2=O)C(c2ccc(Br)cc2)NC(=O)N3C)cc1 (stereo not given) | 2% | · | · | · | · | 9%
Cc1cc(=O)oc2cc(OCC(=O)c3ccccc3)ccc12 | -16% | 11% | 0% | 0% | · | ·
Cc1nc(C)c(-c2csc(Nc3ccc(O)c(C(=O)O)c3)n2)s1 | 9.5µM* | 23% | 8% | -4% | · | ·
CCOc1ccc(N(C)S(=O)(=O)c2ccc3c(c2)C(C)(C)C(=O)N3C)cc1 | -1% | · | · | · | · | ·
COc1cccc(COC(=O)CCNC(=O)c2ccc(Cl)cc2)c1OC | 2% | 1% | -3% | 4% | · | ·
O=C(Oc1ccc2c(c1)C(=O)c1ccccc1CO2)c1ccccc1 | 21µM* | 14% | 1% | ? | -2% | -7%
COc1ccc(/C=N/NC(=O)c2ccn[nH]2)cc1CSc1ccccn1 | 11µM* | ? | ? | ? | · | ·
Cc1cccc(NC(=O)Cc2ccc(-c3ccccc3)cc2)n1 | ? | 3% | -2% | -5% | · | ·
O=C(Oc1ccccc1)N1CCC2(CC1)CCN(c1ccncc1)CC2 | · | · | · | · | -1% | -80%
Nc1c(C(=O)NC2CCCC2)c2nc3ccccc3nc2n1N | 17µM* | 6% | 13% | 2% | · | ·
O=C(O)c1cc(Sc2ccc(Br)cc2)nc2ccccc12 | ? | -7% | -3% | -1% | 1% | -5%
O=C(O)/C=C/c1ccc(OCc2cccc(F)c2)cc1 | 17µM* | -2% | 1% | 26% | 4% | ·
CCn1c(-c2sc(-c3ccccc3)nc2C)n[nH]c1=S | -9% | -2% | 2% | 0% | -2% | 5%
C(=C\c1ccco1)/c1nc2ccccc2[nH]1 | 1.9µM* | 0.63µM* | 3.5µM* | ? | 13µM* | ·
Cc1cc(-c2nnc3n2N=C(c2ccccc2)CS3)n[nH]1 | 0% | 6% | 0% | ? | · | ·
COc1cc(/C=C/c2nc3ccccc3c(=O)[nH]2)cc(Cl)c1O | -7% | 0% | 15% | 2% | · | ·
CCCCN(C)C(=O)CCC(=O)Nc1ccc2nc(N3CCOCC3)cc(C)c2c1 | ? | ? | ? | 6% | 0% | 20µM*
COc1ccc(/C=C2\SC(=S)N(CCC(=O)Nc3ccccc3C(=O)O)C2=O)cc1 | 21µM* | -1% | -5% | -2% | · | ·
CN(Cc1cc(-c2ccccc2)on1)C(=O)c1cc(COc2c(F)cccc2F)on1 | 24µM* | 2.5µM* | 24% | 16% | 3% | ·
O=C(O)Cc1ccc2sc(-c3ccccc3)nc2c1 | 19µM* | 21% | 14% | 8% | ? | 21%
COc1ccc(Cn2cccc(NC(=O)Nc3cccc(C#N)c3)c2=O)cc1 | 2% | -15% | -3% | -10% | 0% | -35%
CCN(CC)CCNc1ncnc2c1[nH]c1ccc(OC)cc12 | 8% | -10% | 0% | -1% | -6% | -15%
CC1=N/C(=C/c2ccc([N+](=O)[O-])cc2)C(=O)N1c1ccc(Cl)cc1Cl | -2% | 0% | 0% | -19% | -5% | -51%
O=C(Nc1ccc2c(c1)OCO2)c1cc(-c2ccc(Cl)cc2)on1 | -1% | · | · | · | · | 9%
SMILES | FLuc counter | Rab9 promoter act | NPC1 prom act | ELG1 genotox | Luc counter | SMN2 splice up
Cc1ccc2c(COC(=O)CNC(=O)c3ccccc3)cc(=O)oc2c1 | 19µM* | -8% | -3% | 12% | 0% | 16%
O=C(Cc1c(F)cccc1Cl)NNC(=O)c1ccccc1Cl | 1% | -2% | -1% | 0% | · | ·
Cc1cc(C(=O)N/N=C2\CC(=O)c3ccccc32)c(C)n1-c1ccccc1 | 2.7µM* | 3.5µM* | ? | ? | -24% | 10µM*
CCOC(=O)c1ccccc1NC(=O)CSc1nnc(Cc2cccn2C)n1-c1ccc(F)cc1 | 1% | 3.2µM* | 1% | -4% | 2% | -15%
COc1ccc(-c2cc3nc4n(c(=O)c3s2)CCCCC4)cc1 | 1.3µM* | 0.71µM* | 0.63µM* | 2.6µM* | · | ·
O=C(CSc1nnc(NC(=O)c2ccco2)s1)Nc1ccccc1Br | -13% | -1% | 3% | 5% | · | ·
CC(C)(C)Cc1nc(-c2ccc(Cl)cc2)no1 | 15µM* | -4% | -1% | 2% | -1% | 13%
O=C(CCN1C(=O)c2ccccc2C1=O)Nc1nc2ccccc2s1 | 19µM* | 1% | 8% | 16% | 0% | 15%
COc1cc(/C=C(\C#N)c2nc3ccccc3[nH]2)ccc1OC(=O)c1ccco1 | 0.95µM* | ? | 26% | ? | ? | 35µM*
FC(F)Oc1ccc(C2N=C(c3ccccc3)NO2)cc1 (stereo not given) | 4.8µM* | 1.6µM* | 2.8µM* | ? | · | ·
CCOc1ccc(CNC(=O)C2CCCN(c3nn4cc(-c5ccc(F)cc5)nc4s3)C2)cc1 (stereo not given) | -17% | · | · | · | · | ·
Cc1cccc(CCN(C(=O)c2csnn2)C(C(=O)NC2CCCC2)c2ccco2)c1 (stereo not given) | 7% | 1% | -4% | -3% | · | ·
CCCC(C)C(=O)Nc1ccc(C(N)=O)cc1 (stereo not given) | 5% | -3% | -3% | 3% | -1% | 17%
Oc1cccc2ccc(/C=C/c3ccccc3Br)nc12 | 3.4µM* | ? | 3.5µM* | ? | · | ·
CC(=O)Oc1ccc(NC(=O)CSc2ccccc2)cc1 | ? | 18% | 28% | 15µM* | -2% | ?
O=C(O)CCn1cc(C2CC(c3ccccc3)=NN2c2ccccc2)c(-c2ccccc2)n1 (stereo not given) | 19µM* | 10% | -1% | -2% | -1% | 0%
Cc1nc2sc(C(N)=O)c(N)c2c(C)c1CC(=O)c1ccccc1 | 17µM* | 2.8µM* | 3.5µM* | -6% | 1% | 24%
COc1cccc(/C=N/NC(=O)C(=O)N/N=C/c2cccc(OC)c2O)c1O | 0% | -23% | -34% | 2% | -2% | -36%
Cc1ccc2oc(=O)c(-c3ccc(O)cc3)c(C)c2c1 | ? | -3% | 6% | 13% | · | ·

Source: PubChem
